From PubChem BioAssay
Hits are enriched below; roughly 28% of the tested compounds scored in any of these assays.
CYP2C19 inhib: blockers of cytochrome P450 2C19 activity – biochemical, luminescence, ADME assay, primary screen. P33261. CYP2C19 Supersomes, luciferin-H EGE luminescence, 30 min. inhibition, % at 5 µM. hit rate 21% among 96,000. AID 778, 2007;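 active = CYP2C19 inhibition above a set limit at 5 µM in the primary screen, cut at about 50% in these data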;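 note: plate controls were negative control wells for no effect and 2.5 mM tranylcypromine positive control for full effect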
Target sequence (P33261 whole entry, looked up): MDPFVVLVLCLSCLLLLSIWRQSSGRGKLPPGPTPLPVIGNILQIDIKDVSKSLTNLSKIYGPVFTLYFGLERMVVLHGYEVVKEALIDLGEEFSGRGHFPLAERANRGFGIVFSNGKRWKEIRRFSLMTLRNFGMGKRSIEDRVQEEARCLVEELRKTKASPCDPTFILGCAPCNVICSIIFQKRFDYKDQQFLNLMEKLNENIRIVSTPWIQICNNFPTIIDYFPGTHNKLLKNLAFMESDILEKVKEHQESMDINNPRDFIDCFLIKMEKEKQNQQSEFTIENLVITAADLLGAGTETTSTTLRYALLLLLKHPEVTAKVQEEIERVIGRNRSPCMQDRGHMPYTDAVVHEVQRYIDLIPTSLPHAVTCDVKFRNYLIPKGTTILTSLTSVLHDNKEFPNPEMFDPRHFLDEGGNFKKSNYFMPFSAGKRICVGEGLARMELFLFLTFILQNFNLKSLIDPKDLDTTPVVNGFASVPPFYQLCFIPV
CYP2C19 activ: human CYP2C19 activators, primary screen, biochemical, luminescence | AID 1025, 2008 | Cytochrome P450 2C19 (Homo sapiens), P33261 | recombinant CYP2C19, luciferin-H EGE luminescence; active compounds read high; 0 = fully inhibited enzyme, 1 = untreated enzyme | 96,000 tested, under 10 active | activation factor at 5 µM;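 active = activation factor of at least 2 at 5 µM in the primary screen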;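 note: 0 = wells with 2.5 mM tranylcypromine and 1 = vehicle-only wells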
Mac1 fbg enh: enhancers of CD11b/CD18 adhesion to fibrinogen, primary screen, K562 cells, luminescence; Integrin beta-2 (Homo sapiens) + Integrin alpha-M (Homo sapiens), P05107+P11215; activation, % at 10 µM; hit rate 0.07% among 93,000; ATPlite luminescence; AID 1499, 2009;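 active = 10 µM primary screen giving 50% or more activity, confirmed by 40% or more on retest at that dose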
CYP2C9 activ: human CYP2C9 activators, primary screen, biochemical, luminescence | recombinant CYP2C9, luciferin-H conversion; active compounds read high; factor 1 = untreated enzyme, 0 = blocked | activation factor at 5 µM | hit rate 1.4% among 96,000 | Cytochrome P450 2C9 (Homo sapiens), P11712;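 active = activation factor of 2 or more for CYP2C9 at a 5 µM dose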;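 note: 0 = sulfaphenazole-blocked wells and 1 = vehicle-only wells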
CYP2C9 inh: blockers of cytochrome P450 2C9 activity – biochemical, luminescence, ADME assay, primary screen; P11712; CYP2C9 Supersomes, luciferin-H conversion; inhibition, % at 5 µM; hit rate 20% among 96,000; AID 777, 2007;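 active = blocking of liver enzyme CYP2C9 beyond about 50% at 5 µM, limit read from the data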
Mac1 fbg inh: inhibitors of CD11b/CD18 adhesion to fibrinogen, primary screen, K562 cells, luminescence; Integrin beta-2 (Homo sapiens) + Integrin alpha-M (Homo sapiens), P05107+P11215; ATPlite luminescence; Mn2+ added to activate the integrin; inhibition, % at 10 µM; hit rate 0.54% among 93,000;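 active = primary inhibition of 50% or more at 10 µM, then 40% or more on retest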
* = called active by the depositor; . = no result shown.

SMILES | CYP2C19 inhib | CYP2C19 activ | Mac1 fbg enh | CYP2C9 activ | CYP2C9 inh | Mac1 fbg inh
CCOc1cc(NC(=O)CC(C)C)c(OCC)cc1NC(=O)CCn1nnc2ccccc21 | -2.5 | 1 | -2.8 | 1 | 1.9 | -5.7
CN(CC(=O)Nc1ccc(C#N)cc1)Cc1ccc(Cl)cc1 | 89.4* | 0.1 | -3.6 | 0.2 | 75.3* | 4.5
CC(=O)Nc1ccc(OCC(O)CN2CCN(c3cc(Cl)ccc3C)CC2)cc1 (configuration not stated) | 83.7* | 0.2 | -1.1 | 0.4 | 60.8* | -8.0
Cc1cc(C(=O)Nc2ccccc2)oc1C | 24.4 | 0.8 | . | 1.1 | -7.4 | .
O=C(Nc1nnc(-c2ccc3c(c2)CCCC3)o1)c1ccccc1 | 2.6 | 1 | 1.1 | 0.7 | 31.1 | 46.7
CC(C)OC(=O)CSc1nnc(-c2cnccn2)n1Cc1ccco1 | -11.5 | 1.1 | -2.8 | 0.7 | 25.2 | -3.5
Cc1ccc(CCNC(=O)c2nnn(-c3cccc(C)c3)c2N)cc1 | 5.5 | 0.9 | -3.0 | 0.9 | 8.0 | -4.1
CCOC(=O)C1CCCN(C(=O)c2cc3c(C)nc4ccccc4c3o2)C1 (configuration not stated) | 21.8 | 0.8 | . | 1 | -2.5 | .
COC(=O)c1ccc(CSc2nc(-c3ccccc3)cs2)o1 | 24.8 | 0.8 | -2.3 | 0.4 | 56.3* | 8.3
CCN(CC)C(=O)c1cn(CC)c(=O)c2cc(OC)c(OC)cc12 | -22.6 | 1.2 | -1.7 | 1.1 | -12.8 | 4.0
CC(=O)c1cc(C#N)c(SCC(=O)OC(C)C)nc1C | 36.9 | 0.6 | 0.0 | 0.8 | 24.5 | -64.9
CCCn1nnnc1SCC(=O)Nc1cccc(NC(=O)c2ccco2)c1 | 75.1* | 0.2 | 3.1 | 0.4 | 59.8* | -23.4
CCOC(=O)c1ccc(N2C(=O)C(O)=C(C(C)=O)C2c2ccccn2)cc1 (configuration not stated) | -6.2 | 1.1 | 2.0 | 0.5 | 51.7* | -20.2
C=CCN(CC=C)C(=O)C1CC(=O)N(c2ccc(Br)cc2)C1 (configuration not stated) | 62.7* | 0.4 | -0.5 | 0.8 | 24.3 | -6.8
COc1ccccc1NC(=O)C(O)C(O)C(=O)Nc1ccccc1OC (configuration not stated) | 20.9 | 0.8 | -0.5 | 3.2* | -216.1 | -27.8
Brc1cccc(-c2nnc3n2CCCCC3)c1 | 52.9* | 0.5 | -2.7 | 0.9 | 9.2 | -1.1
COC(=O)C(NC(=O)c1ccccc1)(Nc1nccs1)C(F)(F)F (configuration not stated) | 22.6 | 0.8 | -2.0 | 0.8 | 23.3 | -0.6
CCOC(CNC(=O)c1cccn2c(=O)c3cc(Cl)ccc3nc12)OCC | 21.8 | 0.8 | -1.2 | 0.3 | 66.0* | 10.2
c1cnc2ccc(C(c3nnnn3C3CCCCC3)N3CCN4CCCC4C3)cc2c1 (configuration not stated) | -0.6 | 1 | -2.5 | 0.3 | 68.8* | -10.4
Cc1ccccc1N(Cc1nnc2n1CCCCC2)C(=O)Nc1ccccc1 | -0.8 | 1 | -2.8 | 1.2 | -17.0 | -10.4
CCOC(=O)CSC1=C(C#N)C(c2ccc(F)cc2)C(C(C)=O)=C(C)N1 (configuration not stated) | 41.5 | 0.6 | 2.7 | 0.5 | 51.1* | 27.9
O=[N+]([O-])c1ccccc1S(=O)(=O)n1nnc2ccccc21 | . | . | 19.0 | . | . | -6.2
COc1ccc(-c2nc(CSCC(=O)N3CCc4ccccc4C3)c(C)o2)cc1OC | 16.3 | 0.8 | -7.5 | 0.8 | 16.0 | 53.1
O=S(=O)(NCc1ccncc1)c1ccc(Br)s1 | 98.0* | 0 | -11.4 | 0.5 | 50.8* | 97.6*
CCn1c(CSCc2ccc(C)cc2)nnc1SCC(=O)NCc1ccccc1 | 24.2 | 0.8 | . | 0.5 | 54.2* | .
CCOC(=O)C1=C(CNCCc2ccc(Cl)cc2)NC(=O)NC1c1ccc2c(c1)OCO2 (configuration not stated) | 86.0* | 0.1 | -0.8 | 0.1 | 88.7* | -29.8
CS(=O)(=O)C1=C(O)C(=O)N(c2ccccc2)C1c1ccccc1 (configuration not stated) | 50.7* | 0.5 | 0.0 | 0.9 | 12.0 | 5.9
Clc1ccc(N2CCN(c3cnc4ccccc4n3)CC2)cc1 | 2.1 | 1 | -0.3 | 0.9 | 8.6 | 22.7
